The panel holds about 79,000 compounds, 15% with a hit somewhere; the sample as a whole holds those more often. Values without a mark were called inactive. Activity calls are given as the source filed them. No stated cut-off is given here; in the data, active means growth inhibition above about 70%; inactive means the rest.
Columns and labels:
[1] = NCI Yeast Anticancer Drug Screen. Data for the rad50 strain (AID 155);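 further: 0% = growth of vehicle-only cultures of the same strain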; details: S. cerevisiae rad50 strain growth inhibition; at 50.0 µM; stronger effect = higher value
How it was run: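 DNA repair mutant yeast, compound exposure, growth read-out; inhibition is taken relative to vehicle.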

[2] = NCI Yeast Anticancer Drug Screen. Data for the mec2-1 strain (AID 157); details: S. cerevisiae mec2-1 strain, at 50.0 µM, stronger effect = higher value
How it was run: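 Strain: mec2-1 (DNA repair/cell cycle alteration). Compound exposure, then growth measured; inhibition expressed relative to vehicle.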

[3] = NCI Yeast Anticancer Drug Screen. Data for the sgs1 mgt1 strain (AID 161);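 further: 0% = growth of cultures given vehicle only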; details: S. cerevisiae sgs1 mgt1 strain, at 50.0 µM, stronger effect = higher value
How it was run: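 Genetically altered yeast, compound exposure, growth inhibition relative to vehicle.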

[4] = NCI Yeast Anticancer Drug Screen. Data for the cln2 rad14 strain (AID 165);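 further: 0% = growth equal to vehicle treated cultures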; details: S. cerevisiae cln2 rad14 strain, at 50.0 µM, stronger effect = higher value
How it was run: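 Compounds are applied to the cln2 rad14 yeast strain, and growth is then compared with that of vehicle-treated cultures to give inhibition.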

[5] = NCI Yeast Anticancer Drug Screen. Data for the bub3 strain (AID 167); details: S. cerevisiae bub3 mutant strain, at 50.0 µM, stronger effect = higher value
How it was run: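 In this screen, a yeast mutant lacking normal mitotic checkpoint function is challenged with compound. Relative growth versus vehicle gives the inhibition value.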

[6] = NCI Yeast Anticancer Drug Screen. Data for the mlh1 rad18 strain (AID 175); details: S. cerevisiae mlh1 rad18 strain growth inhibition; at 50.0 µM; stronger effect = higher value
How it was run: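 Read-out is yeast growth inhibition, calculated against vehicle-only controls. The compound was applied to a strain engineered with DNA damage repair alterations.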

Row | SMILES | growth inhibition [1] | growth inhibition [2] | growth inhibition [3] | growth inhibition [4] | growth inhibition [5] | growth inhibition [6]
1 | CCCCCCCCCCCCCCCC(=O)Nc1ccc(C(=O)C[n+]2ccc3c(NC(=O)CCC(=O)OC)cccc3c2)cc1 | 3.4% | -12.2% | 3% | -0.95% | 8.55% | -10.6%
2 | O=C1c2ccccc2C(=O)N1CC(O)COCc1ccccc1 (stereo unspecified) | -17.8% | -25.8% | -31.7% | -15.9% | 25.6% | -6.55%
3 | NC1=NC(c2ccccc2)C2=C(N1)C(=O)N(Cc1ccccc1)C2 (stereo unspecified) | 5.65% | -6.25% | -0.8% | -18.9% | -16.8% | 3.15%
4 | COc1ccc(C2(CN(C)C)COc3cc(OC)c(OC)cc3C2=O)cc1OC (stereo unspecified) | 27% | 2.8% | -7% | 27.6% | -2.1% | 13.3%
5 | O=C(COc1ccc(Cl)cc1)N(c1ccccc1)C1CCCCC1 | 95.9% (active) | 98.3% (active) | 97.5% (active) | 96.2% (active) | 95.2% (active) | 96.9% (active)
6 | CCOc1cc(C(=O)O)cc(OCC)n1 | -0.1% | -9.45% | 9.2% | -29.4% | 8.95% | 3.05%
7 | O=C(COC(=O)C(CC(=O)c1ccccc1)Cc1ccccc1)c1ccc(-c2ccccc2)cc1 (stereo unspecified) | 25.7% | 25.3% | 6% | 30.8% | 35.4% | 13.3%
8 | c1ccc(C(Sc2ncnc3nc[nH]c23)c2ccccc2)cc1 | 15% | 13.2% | -3.85% | -22.5% | 18.1% | 0.1%
9 | Fc1cccc2c1Cc1ccccc1-2 | 5.75% | -8.65% | -21.3% | -58.7% | -1.85% | 17.3%
10 | COC(=O)c1ccccc1NC(=O)/C(=N\NC(C)(C)C)C(C#N)c1nc(-c2ccc([N+](=O)[O-])cc2)cs1 (stereo unspecified) | -4.35% | 14% | -0.6% | 18.6% | 26.1% | -8.3%
11 | CC(=O)/C=C(\c1ccccc1)c1c(O)c2ccccc2oc1=O | -2% | 9.15% | 4.45% | 7.2% | 3.85% | 6.15%
12 | Cc1ccc(S(=O)(=O)C(C#N)(Cc2c[nH]c3ccccc23)Cc2c[nH]c3ccccc23)cc1 | 4.85% | 9.25% | -5.25% | -16.2% | 11.8% | 6.5%
13 | COc1ccc(N=N/C(=N/NC(=O)c2ccccc2)c2ccc(N(CCC#N)CCC#N)cc2C)cc1 | -4.35% | -13.5% | -22.8% | -7.2% | -23.1% | -44.5%
14 | CN=[N+]([O-])c1ccccc1 | 1.75% | 17.9% | 4.35% | 15.2% | 10.9% | 1.6%
15 | N#Cc1c2c(c(=O)n3c1[nH]c1ccccc13)CCCC2 | 16.2% | 5.35% | 19.8% | 7.95% | 18.4% | 18.5%
16 | COC1=CC(=O)C(C2OC(=O)C(Cl)=C2Cl)=CC1=O (stereo unspecified) | 8.1% | 7.3% | -2.45% | -11.4% | 16.6% | 13.2%
17 | CCCCCCCCCC(C)=O | -9.8% | -4.4% | -16% | -17.9% | 4.45% | -12.2%
18 | Cc1ccc(N=NC(=O)NNc2ccc(C)c([N+](=O)[O-])c2)cc1[N+](=O)[O-] | 55% | 3.9% | 17.6% | 16.1% | 6.45% | 32.4%
19 | Cc1cc(O)c(C=NC(=S)c2ccccc2)c(=O)o1 | -14.1% | -32% | 10.2% | 5.3% | 4.55% | -40.4%
20 | COc1ccc(NC(=O)NCc2ccc(C)cc2)cc1 | 4.45% | 33.8% | 33.8% | -5.5% | 7.85% | 26.9%
21 | NC(=O)c1ccc(I)cc1 | 1.75% | 9.3% | 4% | -30.1% | -37% | 8.25%

Row | SMILES | growth inhibition [1] | growth inhibition [2] | growth inhibition [3] | growth inhibition [4] | growth inhibition [5] | growth inhibition [6]
22 | CCOC(=O)CC(=O)Nc1cc(C)cc(C)n1 | 2.1% | 14.5% | 9.5% | 32.6% | 25.1% | 5.7%
23 | NC(Cc1c[nH]c2ccc([N+](=O)[O-])cc12)C(=O)O (stereo unspecified) | 15.9% | -28.6% | -24.8% | 2.45% | -48.6% | -7.7%
24 | O=C(Nc1ccc([N+](=O)[O-])cc1)OC1CCS(=O)(=O)C1 (stereo unspecified) | -0.2% | 6.15% | -3.65% | 13.7% | 8.6% | -1.65%
25 | COc1ccc(N=C2[Se]C(=NC(=O)c3ccccc3)N(c3ccc(OC)cc3)C2=Nc2ccc(OC)cc2)cc1 | 13.1% | -25.5% | -22.2% | -36% | 1.3% | -7.95%
26 | C[N+](C)(C)CC(O)CC#N (stereo unspecified) | -2.25% | 1.75% | -4% | -8.35% | 0.55% | -1.8%
27 | O=C(O)c1cc(-c2ccccc2)nc2cc(Cl)ccc12 | 29.9% | 12.8% | 19.1% | -9.35% | 24.4% | 25.6%
28 | O=C(O)C(CCS)(c1ccccc1)c1ccccc1 | 17.2% | -5.7% | 0.3% | 20.2% | 2.15% | 2%
29 | O=C(CCCCCCCCC(=O)OCC1OC(n2cnc3c(=O)[nH]cnc32)C(O)C1O)OCC1OC(n2cnc3c(=O)[nH]cnc32)C(O)C1O (stereo unspecified) | -47.5% | -44.7% | -42.3% | -8.3% | -22.9% | -35.3%
30 | CCOC(=O)NC(C(N)=O)C(N)=O | -0.3% | 15.8% | -1.6% | -44% | -13.3% | -2.45%
31 | O=C1C(Cl)N(c2ccccc2[N+](=O)[O-])C1c1c[nH]c2ccccc12 (stereo unspecified) | -13.6% | -22.6% | 3.65% | -19.9% | -26.2% | -31.7%
32 | CC(=O)Nc1ccc(N(C)C)cc1Cl | -24.6% | -17.2% | -13.7% | -17.1% | -1.8% | -16.1%
33 | COC(C)C(NC(=O)C1CCCN1C)C1OC(SCCOC(=O)c2ccccc2O)C(O)C(O)C1O (stereo unspecified) | 8.3% | 6.3% | -13.6% | 13.4% | 3.45% | 31.6%
34 | CC(=O)N=C1CSc2ccccc2N1C | -1.15% | -7.2% | -7.9% | -40.4% | -15.5% | -8.9%
35 | CCC1c2c(cc(=O)[nH]c2O)C(=O)N1C (stereo unspecified) | 9.5% | -4.75% | 3.95% | -9.15% | -0.8% | 0.55%
36 | CCCC(C)(C)CO | 1.75% | 1.35% | -1.85% | 5.6% | 9.3% | 5.75%
37 | Cc1ccc(OS(=O)(=O)NC(=O)NCc2ccco2)cc1 | 18.8% | 4.9% | 7.7% | 8.9% | 3.95% | 4.35%
38 | CS/C(=N/S(=O)(=O)c1ccccc1)NNC(=S)Nc1ccc(C(C)C)cc1 | 14% | -12.6% | 27.2% | 22.6% | 28.3% | 25.9%
39 | COc1ccc(NC(=O)NCc2ccc(C)c(C)c2)cc1 | -0.8% | 38.8% | 22.3% | -3.05% | 20.1% | 35%
40 | N#CCCS(=O)(=O)O | 29.1% | 21.9% | -6.9% | 1.95% | 15.9% | 13.8%
41 | O=C(/C=N/O)Nc1ccccc1I | 3.95% | -9.95% | 20.4% | 16.6% | 18.1% | -3.5%

Source: PubChem BioAssay (NCI)
